Among the data in PubChem BioAssay (NCI) are growth values, retold here.

Compounds without any hit were thinned out: in the full panel of roughly 83,000, 20% have a hit.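 Each cell line was grown in a 96-well plate and treated with one concentration of compound for 48 hours. Values below 10 were considered active.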 A number with no mark means an inactive call. The source made the active and inactive calls.

Holding throughout (experiment): NCI-60 one-dose screen, 48 h (100 = growth as untreated, 0 = no growth, -100 = all killed)
Common to all, as to details: 10 µM unless noted

The test system of experiment [1] is T-47D breast.
Experiment [2] deals with BT-549 breast.
Experiment [3] relates to MDA-MB-435 melanoma.
The test system of experiment [4] is SW-620 colon.
Experiment [5] concerns MCF7 breast.
For experiment [6], the system named is HCT-116 colon.
The test system of experiment [7] is HCC-2998 colon.
The subject of experiment [8] is KM12 colon.

In the case of `CC(C)COc1nc2c(c(=O)n(C)c(=O)n2C)n1C`, the growth was 88.6% in experiment [1]; 103% in experiment [2]; 104% in experiment [3]; 102% in experiment [4]; 86.4% in experiment [5]; 107% in experiment [6]. For the same compound, the growth in experiment [7] is 102%; in experiment [8], 99.5%.

In the case of `CCN(C)S(=O)(=O)Nc1cccc(Nc2ncnc3cc(NC(=O)CCl)ccc23)c1Cl`, the growth in experiment [1] was 16%; in experiment [2], -4.04% (active); in experiment [3] it was -5.32% (active); in experiment [4], -53.5% (active); in experiment [5] it was -5.68% (active); in experiment [6] it was 0.862% (active). Further, the growth in experiment [7] was 39.1%; in experiment [8] it was 1.71% (active).

Consider `COCCOc1cc2ncnc(N3CCN(c4ncc(S(=O)(=O)N5CCCCC5)cn4)CC3)c2cc1OCCOC`, for which the growth in experiment [1] is 87%; in experiment [2], 105%; in experiment [3], 105%; in experiment [4], 109%; in experiment [5], 78.7%; in experiment [6], 100%. Also, the growth is 99.3% in experiment [7] and 97.6% in experiment [8].

As for `CC1(C)COB(OCC(C)(C)COB2OCC(C)(C)CO2)OC1`, the growth is 104% in experiment [1]; 105% in experiment [2]; 110% in experiment [3]; 110% in experiment [4]; 107% in experiment [5]; 101% in experiment [6]. Moreover, the figures for the growth in experiment [7] and in experiment [8] were 104% and 103%, respectively.

Regarding `O=C(N/N=C/c1c(Cl)cccc1Cl)c1cccnc1Nc1cccc(C(F)(F)F)c1`, the growth in experiment [1] was 15.7%; in experiment [2], 43%; in experiment [3], 36.2%; in experiment [4], 44.9%; in experiment [5], 23.2%; in experiment [6], 35.5%. Further, the growth in experiment [7] was 72.2%; in experiment [8] it was 41.9%.

Regarding `C=C(C)[C@@H]1CC[C@]2(CO)CC[C@]3(C)[C@H](CC[C@@H]4[C@@]5(C)CC[C@H](NCO)C(C)(C)[C@@H]5CC[C@]43C)[C@@H]12`, the growth in experiment [1] was -42.9% (active); in experiment [2] it was 74.3%; in experiment [3] it was -84.5% (active); in experiment [4], -79.7% (active); in experiment [5], -62.8% (active); in experiment [6] it was -62.1% (active). The growth was -63.3% (active) in experiment [7] and -77.5% (active) in experiment [8].

As to `C=C(C)[C@@H]1CC[C@]2(C(=O)O)CC[C@]3(C)[C@H](CC[C@@H]4[C@@]5(C)CCC(NC(=O)c6cccc(OC(C)=O)c6OC(C)=O)C(C)(C)[C@@H]5CC[C@]43C)[C@@H]12` (stereo not given in full), the growth in experiment [1] is 20.9%; in experiment [2], 16.5%; in experiment [3] it was -56.4% (active); in experiment [4], 2.79% (active); in experiment [5] it was 4.17% (active); in experiment [6] it was -38.6% (active). Moreover, the growth is 12% in experiment [7] and 12.1% in experiment [8].

As to `COc1cc2ncnc(Nc3ccc(F)c(Cl)c3)c2cc1OCC(=O)N1CCN(c2ccccc2)CC1`, the growth in experiment [1] was 77.4%; in experiment [2], 106%; in experiment [3], 95.6%; in experiment [4], 101%; in experiment [5] it was 90%; in experiment [6] it was 67.7%. Moreover, the growth in experiment [7] was 97.8%; in experiment [8], 102%.

As for `CCOC(=O)c1c2c(n3cccc(F)c13)C(=O)c1ncccc1C2=O`, the growth was 54.5% in experiment [1]; 21.7% in experiment [2]; 13.1% in experiment [3]; -7.69% (active) in experiment [4]; -23.1% (active) in experiment [5]; -10.7% (active) in experiment [6]. Further, the growth in experiment [7] was 25%; in experiment [8], 19%.

For the compound `COC(=O)C1Cc2ccccc2CN1C(=O)c1ccc2c(c1)Cc1ccccc1-2` (stereo not given), the growth is 15.8% [50 µM] in experiment [1]; 28.3% [50 µM] in experiment [2]; 24.9% [50 µM] in experiment [3]; 51.2% [50 µM] in experiment [4]; 16.7% [50 µM] in experiment [5]; 30.2% [50 µM] in experiment [6]. Moreover, the figures for the growth in experiment [7] and in experiment [8] were 67.7% [50 µM] and 34.2% [50 µM], respectively.

As to `CCOC(=O)C/C(=N\Nc1cc(=O)[nH]c2ccc(Br)cc12)C(=O)OCC`, the growth is 105% in experiment [1]; 96.6% in experiment [2]; 101% in experiment [3]; 90.4% in experiment [4]; 91.9% in experiment [5]; 99.7% in experiment [6]. The values for the growth in experiment [7] and in experiment [8] were 96.9% and 96%, respectively.

`COC(=O)CC[C@H](C)[C@H]1CC[C@H]2[C@@H]3CC[C@@H]4CC5(CC[C@]4(C)[C@H]3CC(=O)[C@]12C)Nc1ccccc1NC5=NC(C)(C)C` (stereo not given in full): the growth is 82.3% in experiment [1]; 95.4% in experiment [2]; 85.1% in experiment [3]; 69.7% in experiment [4]; 58.5% in experiment [5]; 28.3% in experiment [6]. The growth in experiment [7] is 107%; in experiment [8], 83%.

For the compound `Cc1[nH]c(=O)[nH]c(=O)c1Br`, the growth is 108% in experiment [1]; 108% in experiment [2]; 102% in experiment [3]; 102% in experiment [4]; 95.6% in experiment [5]; 106% in experiment [6]. The values for the growth in experiment [7] and in experiment [8] were 87.8% and 108%, respectively.

For `COc1ccc(-c2cc(-c3cccnc3)nc3sc4c(=O)[nH]c(-c5ccc(Cl)cc5)nc4c23)cc1OC`, the growth was 66.8% in experiment [1]; 91.1% in experiment [2]; 99.8% in experiment [3]; 92.2% in experiment [4]; 73.5% in experiment [5]; 80.7% in experiment [6]. In addition, the growth was 105% in experiment [7] and 99% in experiment [8].

For the compound `Cc1c[n+](Cc2ccc3ccccc3c2)cn1Cc1ccc2ccccc2c1`, the growth in experiment [1] was -8.03% (active); in experiment [2], -2.98% (active); in experiment [3], -20.9% (active); in experiment [4] it was 36.8%; in experiment [5], 18.5%; in experiment [6] it was 23.2%. Further, the growth in experiment [7] is 14.8%; in experiment [8], -44.7% (active).
